From PubChem BioAssay come the findings set out here.

A short description of experiment [1]: anti-His antibody binders, primary screen, artefact control for SMM control protein annotation, biochemical, small-molecule microarray, 635 nm fluorescence (AID 1128).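 Also: score merges feature fluorescence with signal-to-noise for each printed compound spot.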 As to conditions: anti-His Alexa647 antibody binding, higher = more signal.
The test system of experiment [2] is Human papillomavirus type 1a E7 protein (residues 1-88). Kind of experiment: HPV1a E7 small-molecule binders, primary screen, biochemical, small-molecule microarray, residues 1-88, 635 nm (AID 1129). The conditions noted are these: small-molecule microarray binding, fluorescence 635 nm; higher = more signal.
Experiment [3] deals with Focal adhesion kinase 1 (Homo sapiens) (UniProt Q05397). Kind of experiment: small-molecule microarray binders of FAK, primary screen, biochemical, 635/667 nm fluorescence, BSA, DTT (AID 1130).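 Also: composite of spot emission at 667 nm and signal to noise over triplicate slides.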 As to conditions: PTK2 binding, 635 nm fluorescence, higher = more signal.
Chain of Focal adhesion kinase 1 (Homo sapiens) (Q05397 whole entry, looked up): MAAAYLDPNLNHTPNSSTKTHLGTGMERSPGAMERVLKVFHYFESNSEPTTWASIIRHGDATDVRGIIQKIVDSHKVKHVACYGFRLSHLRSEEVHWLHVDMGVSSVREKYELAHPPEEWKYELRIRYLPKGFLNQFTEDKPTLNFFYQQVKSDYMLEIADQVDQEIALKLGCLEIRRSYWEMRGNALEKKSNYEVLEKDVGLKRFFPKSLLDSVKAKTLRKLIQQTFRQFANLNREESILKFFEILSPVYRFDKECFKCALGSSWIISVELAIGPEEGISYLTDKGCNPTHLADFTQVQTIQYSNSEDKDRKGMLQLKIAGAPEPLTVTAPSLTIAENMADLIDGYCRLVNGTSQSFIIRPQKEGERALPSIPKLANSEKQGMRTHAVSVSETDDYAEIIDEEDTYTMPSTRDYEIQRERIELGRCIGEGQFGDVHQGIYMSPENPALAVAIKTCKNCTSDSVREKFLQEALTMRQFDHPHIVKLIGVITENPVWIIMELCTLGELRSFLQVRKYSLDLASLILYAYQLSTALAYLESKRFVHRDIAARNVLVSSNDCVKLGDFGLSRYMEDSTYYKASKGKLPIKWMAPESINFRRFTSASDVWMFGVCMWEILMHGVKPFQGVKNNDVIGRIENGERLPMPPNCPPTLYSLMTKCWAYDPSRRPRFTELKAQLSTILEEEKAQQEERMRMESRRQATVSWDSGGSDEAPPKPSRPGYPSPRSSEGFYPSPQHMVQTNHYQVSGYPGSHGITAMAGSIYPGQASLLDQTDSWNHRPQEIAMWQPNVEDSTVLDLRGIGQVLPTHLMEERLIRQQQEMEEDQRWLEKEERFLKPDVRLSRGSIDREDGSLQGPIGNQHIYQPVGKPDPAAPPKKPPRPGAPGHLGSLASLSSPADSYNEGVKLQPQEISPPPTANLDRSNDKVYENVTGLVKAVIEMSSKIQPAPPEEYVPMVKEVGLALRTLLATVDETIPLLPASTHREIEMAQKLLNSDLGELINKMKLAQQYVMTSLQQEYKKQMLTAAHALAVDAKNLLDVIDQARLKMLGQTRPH
The subject of experiment [4] is Fibrinogen (Alexa647-labelled). Kind of experiment: fibrinogen binders on compound microarrays, profiling panel, artefact control for SMM control-protein annotation, biochemical, small-molecule microarray, 635/667 nm fluorescence (AID 1131).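 Also: z-score merges 667 nm fluorescence with per-spot signal-to-noise over triplicate slides.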 The conditions noted are these: fibrinogen-A647 binding fluorescence, higher = more signal.
For experiment [5], the target named is Follistatin (Homo sapiens) (UniProt P19883). Kind of experiment: follistatin binders on small-molecule microarrays, primary screen, biochemical, small-molecule microarray, 635/667 nm fluorescence (AID 1132). The conditions noted are these: FST binding, 635 nm fluorescence, higher = more signal.
Chain of Follistatin (Homo sapiens) (P19883 whole entry, looked up): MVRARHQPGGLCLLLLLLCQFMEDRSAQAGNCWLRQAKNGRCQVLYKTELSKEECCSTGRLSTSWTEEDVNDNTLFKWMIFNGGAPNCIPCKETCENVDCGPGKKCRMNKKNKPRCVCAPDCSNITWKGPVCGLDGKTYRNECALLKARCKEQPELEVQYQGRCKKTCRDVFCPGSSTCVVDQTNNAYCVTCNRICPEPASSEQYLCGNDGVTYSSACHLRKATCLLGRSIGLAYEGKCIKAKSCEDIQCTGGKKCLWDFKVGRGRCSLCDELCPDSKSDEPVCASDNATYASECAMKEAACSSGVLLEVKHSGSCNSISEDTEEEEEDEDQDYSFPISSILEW
Experiment [6] has as its target Fibroblast growth factor 2 (Homo sapiens) (UniProt P09038). Kind of experiment: FGF2 binders on small-molecule microarrays, primary screen, biochemical, small-molecule microarray, 635/667 nm fluorescence (AID 1133). The conditions noted are these: small-molecule microarray binding, FGF2, fluorescence 635/667; higher = more signal.
A short description of experiment [7]: mitochondrial membrane potential change in A549 cells, profiling panel, cell-based, JC-1 fluorescence, basal, 24 h, 100 nL (AID 1138).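 Also: A549 lung adenocarcinoma cells under basal conditions with no added stimulus; test concentration not given here.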 The conditions noted are these: higher = more signal.
A further experiment has as its system Lefty1. Description: Lefty1 binders on small-molecule microarrays, primary screen, biochemical, small-molecule microarray, 635/667 nm fluorescence (AID 1139). The conditions noted are these: small-molecule microarray binding, fluorescence 635/667; higher = more signal.
Experiment [8] concerns wheat germ agglutinin (Triticum aestivum), Alexa647-labelled. Description: wheat germ agglutinin binders on compound microarrays, profiling panel, artefact control for SMM control-protein annotation, biochemical, small-molecule microarray, 635/667 nm fluorescence (AID 1140).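 Also: score merges 667 nm feature emission with signal to noise over triplicate slides.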 As to conditions: WGA-A647 binding, 635 nm fluorescence, higher = more signal.
The target of experiment [9] is Luciferin 4-monooxygenase (Photinus pyralis) (UniProt P08659). Kind of experiment: firefly luciferase enzyme inhibitors, primary screen, biochemical, luminescence, purified enzyme, 2006 set (AID 1141).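 Also: cell-free assay with purified firefly luciferase at 100 ng per well in PBS; test concentration not given here.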 As to conditions: SteadyGlo luminescence, 30 min, higher = more signal, called active from +8 up or from −8 down.
Chain of Luciferin 4-monooxygenase (Photinus pyralis) (P08659 whole entry, looked up): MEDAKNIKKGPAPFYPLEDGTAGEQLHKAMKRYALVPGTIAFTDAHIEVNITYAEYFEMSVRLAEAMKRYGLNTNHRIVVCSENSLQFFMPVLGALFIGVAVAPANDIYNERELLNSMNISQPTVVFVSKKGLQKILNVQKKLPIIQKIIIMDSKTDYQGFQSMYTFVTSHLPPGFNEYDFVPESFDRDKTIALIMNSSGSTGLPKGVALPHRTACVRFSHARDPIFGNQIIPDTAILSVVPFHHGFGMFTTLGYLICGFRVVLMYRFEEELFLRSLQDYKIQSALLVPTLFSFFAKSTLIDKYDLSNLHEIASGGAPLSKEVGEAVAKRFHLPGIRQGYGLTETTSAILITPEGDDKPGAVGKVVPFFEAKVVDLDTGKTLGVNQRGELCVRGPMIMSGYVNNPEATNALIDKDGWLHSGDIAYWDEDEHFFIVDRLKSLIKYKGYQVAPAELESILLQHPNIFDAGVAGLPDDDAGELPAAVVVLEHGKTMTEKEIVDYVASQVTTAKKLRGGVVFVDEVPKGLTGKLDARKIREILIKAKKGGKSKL
For experiment [10], the system named is Wnt5a (protein binding on small-molecule microarray). Description: Wnt5a binders on small-molecule microarray, primary screen, biophysical, 635/667 nm fluorescence (AID 1142).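 Also: fluorescence read at 667 nm with signal to noise per printed feature.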 As to conditions: 635 nm fluorescence, higher = more signal.
A short description of experiment [11]: cell viability in Huh7 cells, primary screen, cytotoxicity control for HCV replication inhibitor project, CellTiter-Glo luminescence, basal, 48 h (AID 1143).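 Also: Huh7 hepatoma cells carrying a hepatitis C replication reporter with no stimulus; test concentration not given here.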 The conditions noted are these: Huh7 HCV replicon, higher = more signal, called active from +8 up or from −8 down. In general terms: In ATP-based viability assays light output follows the ATP content of the culture.

The nature of experiment [12]: P. aeruginosa biofilm formation inhibitors, primary screen, PAO1 strain, BacTiter-Glo luminescence, LB-PBS (AID 1144). The conditions noted are these: 12 h, higher = more signal.
A short description of experiment [13]: CREB reporter modulators without forskolin, primary screen, cell-based, PC12, CRE-LacZ reporter, unstimulated (AID 1145). As to conditions: no forskolin, luminescence, 4.5 h, higher = more signal, called active from +8 up or from −8 down.
Experiment [14] is described as follows: CREB reporter modulators under forskolin, primary screen, cell-based, PC12, CRE-LacZ reporter, forskolin-stimulated (AID 1146).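 Also: PC12 cells with 6xCRE LacZ reporter stimulated by forskolin 10 µM; beta-galactosidase reporter signal reflecting CREB driven transcription.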 As to conditions: luminescence, 4.5 h, higher = more signal, called active from +8 up or from −8 down.
Experiment [15] deals with Streptavidin (Streptomyces avidinii) (UniProt P22629). Kind of experiment: streptavidin binders on small-molecule microarray, primary screen, artefact control for SMM compound annotation, biophysical, 635/667 nm fluorescence (AID 1147).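 Also: signal reflects streptavidin binding to arrayed compounds as a control protein.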 As to conditions: streptavidin binding, higher = more signal.
Chain of Streptavidin (Streptomyces avidinii) (P22629 whole entry, looked up): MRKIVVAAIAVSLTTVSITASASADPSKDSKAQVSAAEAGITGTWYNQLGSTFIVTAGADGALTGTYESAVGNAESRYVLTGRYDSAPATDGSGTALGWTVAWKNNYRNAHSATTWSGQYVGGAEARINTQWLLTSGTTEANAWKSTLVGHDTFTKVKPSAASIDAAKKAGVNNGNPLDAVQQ
Experiment [16] in a line: small-molecule binders of probe aInhba, primary screen, biochemical, small-molecule microarray, 635/667 nm fluorescence (AID 1148).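 Also: score merges 667nm spot fluorescence with signal-to-noise for antibody binding to printed compounds.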 The conditions noted are these: higher = more signal.
The target in experiment [17] is Torsin-1A (Homo sapiens) (UniProt O14656). Kind of experiment: torsin A binders from cell lysate, primary screen, small-molecule microarray, wild-type, 635/667 nm (AID 1149). As to conditions: COS7 hTOR1A-WT lysate, 635 nm fluorescence, higher = more signal.
Chain of Torsin-1A (Homo sapiens) (O14656 whole entry, looked up): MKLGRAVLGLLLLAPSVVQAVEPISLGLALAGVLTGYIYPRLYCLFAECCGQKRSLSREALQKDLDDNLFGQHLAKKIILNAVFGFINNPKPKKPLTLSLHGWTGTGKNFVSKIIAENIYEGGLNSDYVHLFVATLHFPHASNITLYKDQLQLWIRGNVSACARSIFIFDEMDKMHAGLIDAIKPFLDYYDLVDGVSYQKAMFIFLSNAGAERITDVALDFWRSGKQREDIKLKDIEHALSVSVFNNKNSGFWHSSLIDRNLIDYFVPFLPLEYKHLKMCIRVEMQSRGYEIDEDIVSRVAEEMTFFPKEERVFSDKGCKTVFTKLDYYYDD
Experiment [18] has the same target. Description: small-molecule binders of mutant TOR1A in lysate, primary screen, cell lysate, small-molecule microarray, COS7 lysate, 635/667 nm fluorescence (AID 1150).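 Also: score pools 667 nm emission and signal to noise measuring lysate protein binding.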 As to conditions: COS7 hTOR1A mutant lysate, 635 nm fluorescence, higher = more signal.
Experiment [19] deals with Sonic hedgehog protein (Shh). Kind of experiment: small-molecule binders of Shh protein, primary screen, biochemical, small-molecule microarray, 635/667 nm fluorescence (AID 1151).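 Also: Shh protein binding to compounds spotted on small-molecule microarray slides; score combines spot fluorescence intensity with signal-to-noise across triplicate slides.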 As to conditions: small-molecule microarray binding, 635 nm fluorescence; higher = more signal.

Calls of active or inactive are those of the source. Unless noted, no rule for the calls is given here.

Chain of Fibroblast growth factor 2 (Homo sapiens) (P09038 whole entry, looked up): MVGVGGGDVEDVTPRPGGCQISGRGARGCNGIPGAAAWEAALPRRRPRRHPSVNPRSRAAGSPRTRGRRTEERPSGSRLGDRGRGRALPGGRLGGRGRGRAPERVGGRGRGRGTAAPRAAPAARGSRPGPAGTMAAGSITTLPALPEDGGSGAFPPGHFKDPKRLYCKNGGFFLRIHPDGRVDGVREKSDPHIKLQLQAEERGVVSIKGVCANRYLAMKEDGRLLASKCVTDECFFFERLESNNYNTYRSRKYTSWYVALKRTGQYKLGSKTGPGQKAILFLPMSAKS

For `CN1C(=O)C2C=CC(C(O)C3CC=CCC3)N(NC(=O)OC(C)(C)C)C2C1=O` (stereo not given), the composite z-score is 0.561 in experiment [1]; 0.889 in experiment [2]; 0.465 in experiment [3]; -0.0919 in [4]; 1.25 in experiment [5]; 0.124 in experiment [6]. Moreover, the composite z-score with Lefty1 came out at 0.717; in experiment [8], 1.32; in experiment [10], 0.154; in [15], 1.15; in [16], 0.0301; with Torsin-1A (Homo sapiens) [17], 0.665. For the same compound, the composite z-score with Torsin-1A (Homo sapiens) [18] was 1.12; in experiment [19] it was 0.737. Moreover, the z-score is -0.0347 in experiment [7]; -0.71 (inactive) in [9]; 0.248 (inactive) in [11]; 0.0321 (inactive) in experiment [12]; 0.626 (inactive) in experiment [13]; 0.257 (inactive) in experiment [14].
For the compound `CCOC(=O)C1=CCC(c2ccccc2)N(S(=O)(=O)CC[Si](C)(C)C)C1` (stereo not given), the composite z-score is 0.149 in [1]; -0.401 in experiment [2]; 0.384 in experiment [3]; -0.325 in [4]; -0.172 in [5]; -0.617 in experiment [6]. For the same compound, the composite z-score in the experiment with Lefty1 was -0.503; in [8], 0.0225; in experiment [10], -0.386; in [15], -0.192; in experiment [16], -0.363; with Torsin-1A (Homo sapiens) [17], 1.04. In addition, the results for the composite z-score (with Torsin-1A (Homo sapiens) [18]; in experiment [19]) were 0.673 and -0.302, respectively. Further, the z-score is 3.06 in [7]; 1.2 (inactive) in experiment [9]; -4.87 (inactive) in [11]; -0.296 (inactive) in experiment [12]; -0.322 (inactive) in experiment [13]; 0.497 (inactive) in [14].
Regarding `Cc1ccc(C(C)CC(O)C2C=CC3C(=O)N(C)C(=O)C3N2NC(=O)OC(C)(C)C)o1` (stereo not given), the composite z-score in experiment [1] came out at 1.65; in experiment [2], 1.01; in experiment [3], 0.759; in experiment [4] it was 0.314; in [5], 0.997; in experiment [6] it was 0.48. Moreover, the composite z-score amounted to 0.444 in the experiment with Lefty1; 0.563 in [8]; 0.376 in experiment [10]; 1.22 in experiment [15]; 0.4 in experiment [16]; 0.204 with Torsin-1A (Homo sapiens) [17]. For the same compound, the composite z-score in the experiment with Torsin-1A (Homo sapiens) [18] is 1.05; in [19] it was 0.245. Moreover, the z-score was -0.475 in experiment [7]; -1.3 (inactive) in experiment [9]; 0.963 (inactive) in [11]; 0.399 (inactive) in [12]; 0.0569 (inactive) in [13]; -0.0179 (inactive) in experiment [14].
`COc1cc2c(cc1O)C=[N+](Cc1cccc(OC(F)(F)F)c1)CC2`: the composite z-score in experiment [1] is -0.131; in experiment [2], -0.566; in experiment [3], 0.185; in experiment [4], -0.636; in [5], 0.318; in experiment [6] it was -0.0744. In addition, the composite z-score in the experiment on Lefty1 is -0.285; in [8] it was 1.01; in [10], -0.141; in experiment [15] it was -0.535; in experiment [16], -0.127; with Torsin-1A (Homo sapiens) [17], 0.955. In addition, the composite z-score is 0.284 with Torsin-1A (Homo sapiens) [18] and -0.0245 in experiment [19]. Further, the z-score is 2 in experiment [7]; -0.847 (inactive) in experiment [9]; -2.11 (inactive) in experiment [11]; -0.28 (inactive) in experiment [12]; -0.401 (inactive) in experiment [13]; -0.583 (inactive) in [14].
As to `CC(CO)N1C(=O)[C@@H]2C3C(=O)OCCC/C=C\[C@H]3OC23C=CCN(c2ccc4ccccc4c2)C(=O)[C@@H]13` (stereo not given in full), the composite z-score in experiment [1] was 0.339; in experiment [2], -0.351; in experiment [3], -0.363; in [4], 0.167; in experiment [5] it was -0.382; in [6] it was -0.865. Besides, the composite z-score in the experiment with Lefty1 was -0.632; in experiment [8], 0.0312; in [10], -0.632; in experiment [15], -0.342; in [16], -0.0719; in the experiment with Torsin-1A (Homo sapiens) [17], -1.72. Besides, the figures for the composite z-score (in the experiment with Torsin-1A (Homo sapiens) [18]; in experiment [19]) were -1.03 and -0.256, respectively. Besides, the z-score in experiment [7] was 0.45; in [9], -0.846 (inactive); in experiment [11], 0.645 (inactive); in [12], -1.02 (inactive); in experiment [13], -0.0737 (inactive); in experiment [14] it was 0.156 (inactive).
